26 molecules from ChEMBL document CHEMBL1157539, “Thousands of chemical starting points for antimalarial lead identification” (Nature, 2010) can be followed below.

One may read the Inhibition as the percentage by which the read-out fell short of the control.

In this assay the test system is Plasmodium falciparum. Kind of assay: GSK_TCMDC: Inhibition of Plasmodium falciparum 3D7 in whole red blood cells, using parasite LDH activity as an index of growth. Test compounds present at 2uM. In kind it is functional.
In turn, `CC(=O)N/N=C/[C@H](CCc1ccccc1)NC(=O)[C@H](CC(C)C)NC(=O)c1ccc(F)cc1` displayed an Inhibition of 95%. The value for `N=C(N)c1ccc(Nc2nccc(Nc3nc(-c4ccccc4)cs3)n2)cc1.O=C(O)C(F)(F)F` was 96%; that for `Cc1cccc2nc(-c3cccc(-c4cccc(NC(=O)c5cnccc5C(F)(F)F)c4)c3)[nH]c12` was 98%.

`COc1ccc(CNC2CCN(C)CC2)cc1-c1ccc(S(=O)(=O)NCc2ccccc2)c(F)c1.O=C(O)C(F)(F)F` returned an Inhibition of 100%.

Consider `C/C(=C\C(=O)NC1CC1)c1ccccc1OCc1ccccc1`, for which the Inhibition is 90%. With `Cc1cc(CNCCCCCCCNCc2ccc(-c3ccccc3)cc2)ccc1O` the figure was 97%; with `COc1cccc(NC(=O)c2cc(C(=O)Nc3cccc(OC)c3)cc([N+](=O)[O-])c2)c1`, 99%.

Turning to `COc1ccc(-c2cccc(NC(=O)c3ccc(F)cc3)c2)cc1CNC(C)C.O=C(O)C(F)(F)F`, the Inhibition was 83%. The value for `Cc1cc(N(C)C)nc(Nc2ccc(NC(=O)C3CCCCC3)cc2)n1` was 100%. `O=C(/C=C/c1cc([N+](=O)[O-])ccc1Cl)N1CCC(CCN2CCC(c3c[nH]c4ccccc34)CC2)CC1` showed an Inhibition of 92%. The value for `COc1ccccc1CCNc1nc(C)cc(N[C@@H](CC(C)C)C(=O)Nc2ccccc2)n1.O=C(O)C(F)(F)F` was 100%.

For `CCN(CC)CCN(Cc1ccc(-c2ccc(C(F)(F)F)cc2)cc1)C(=O)Cn1c(CCc2cc(F)cc(F)c2)nc(=O)c2ccccc21.O=C(O)C(O)C(O)C(=O)O`, the Inhibition was determined as 91%. With `OC(CNCc1ccccc1)c1cc(OCc2ccccc2)cc(OCc2ccccc2)c1` (stereo unspecified) the figure was 98%; with `CC(=O)Nc1ccc2[nH]cc(C3CCN(CCC4CCN(C(=O)/C=C/c5ccc(Cl)c(Cl)c5)CC4)CC3)c2n1`, 100%. The value for `CO/C(=C\C=C\c1cc2cc(Cl)c(Cl)cc2[nH]1)C(=O)NCCCNC12CC3CC(CC(C3)C1)C2` was 99%; that for `Cl.FC(F)(F)c1ccccc1OCc1cc(-c2ccncc2)c(COc2ccccc2C(F)(F)F)cc1C1=CCNCC1` was 98%. The value for `CCCO[C@H](C(=O)OC)[C@@H](CC1Cc2ccccc2C1)C(=O)NCCC1=CCCCC1` was 93%.

`O=C(Nc1ccc(S(=O)(=O)NCCCN2CCOCC2)cc1)c1cc(-c2ccccc2)[nH]n1` showed an Inhibition of 82%. Turning to `CN(C)Cc1cccc(-c2ccc(NC(=O)c3ccc4c(=O)n(C5CCCCC5)cnc4c3)cc2)c1`, the Inhibition turned out to be 96%. The value for `CC(=O)Nc1ncc(C(=O)Nc2ccc(-c3cccc(-c4nc5cc(F)ccc5[nH]4)c3)cc2)s1` was 100%.

`CC(C)(C)Oc1ccc(C[C@@H]2NC3(C(=O)N(Cc4ccc(Cl)c(Cl)c4)c4ccccc43)C3C(=O)N(c4ccc(Br)cc4)C(=O)C32)cc1` (stereo partly specified) gave an Inhibition of 86%. `COc1ccc(NC(=O)c2ccc(Br)c(C)c2)cc1N1CCN(Cc2ccccc2)CC1.O=C(O)C(=O)O` had an Inhibition of 95%.

`Cc1cc(NCCC(=O)NCc2cccc(F)c2)nc(NCCc2ccc(F)cc2)n1.O=C(O)C(F)(F)F` had an Inhibition of 89%. The value for `CCc1c(C)c2ccc3c(c2oc1=O)CN(CCc1ccc(F)cc1)CO3` was 94%. Take `Cc1cccc2nc(-c3ccc(-c4ccc(CNCCCN5CCCC5=O)cc4)s3)[nH]c12.O=C(O)C(F)(F)F`: the Inhibition is listed as 100%. In the case of `COc1ccc2nccc([C@@H](O)CN3CCC(NCc4ccc5c(n4)NCCC5)CC3)c2c1`, the Inhibition was determined as 100%.
